U2OS ROS induce: ROS inducers in U2OS cancer cells, primary screen, cell-based, H2DCF-DA fluorescence; U2OS ROS induction; ROS induction (% of piperlongumine), % at 10 µM; 2% of 46,000 active; AID 624156, 2012; in the data active means ROS induction above about 79%, passing the limit was not always enough; inconclusive means no clear call, values can overlap the other calls;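 further: 0% = DMSO vehicle median and 100% = reference compound median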
NOMO-1 viab: NOMO-1 AML cell viability reduction, primary screen, STK33 inhibitor project, CellTiter-Glo luminescence; NOMO-1 AML viability, 72 h; inhibition, % (concentration not given with the values); 7.5% of 37,000 active; AID 2330, 2010; in the data active means inhibition above about 80%; inconclusive means no clear call, values can overlap the other calls
* = called active by the depositor. This is one part of a sample in which hits are shown more often than they occur.

Results for CC(=O)NCCc1ccc(S(=O)(=O)N2CCCCC2)cc1 ?
U2OS ROS induce: -2

Results for Cn1ncc2c1ncn1nc(-c3ccccc3)nc21 ?
U2OS ROS induce: -2

Results for O=C(NCCN1CCOCC1)c1cnn2c(C(F)F)cc(-c3ccccc3)nc12 ?
U2OS ROS induce: 67; NOMO-1 viab: 2

What do the screens show for `Cc1noc(C)c1NC(=O)N(C)C[C@@H]1Oc2ccc(NS(C)(=O)=O)cc2CC(=O)N([C@H](C)CO)C[C@@H]1C`?
U2OS ROS induce: 14; NOMO-1 viab: -3

How did CC1(C)Oc2ccc3ccc(=O)oc3c2[C@@H](O)[C@H]1O[C@@H]1O[C@H](CO)[C@@H](O)[C@H](O)[C@H]1O do in these assays?
U2OS ROS induce: -14; NOMO-1 viab: 4

Results for COc1ccc(NC(=O)N(C)C[C@@H]2Oc3ccc(NC(=O)C4CCCCC4)cc3CC(=O)N([C@H](C)CO)C[C@H]2C)cc1 ?
U2OS ROS induce: -2; NOMO-1 viab: -12

Results for Cc1ccc(NC(=O)CCCn2cc([N+](=O)[O-])cn2)cc1C ?
U2OS ROS induce: -15; NOMO-1 viab: -6

How did O=C(N/N=C/c1ccc([N+](=O)[O-])c(O)c1)c1ccccc1O do in these assays?
U2OS ROS induce: 1

How did CC(=O)c1cccc(NC(=O)CN(c2cc(Cl)c(Cl)cc2Cl)S(C)(=O)=O)c1 do in these assays?
U2OS ROS induce: 10; NOMO-1 viab: 36

Results for COc1ccc(C#Cc2cnc3c(c2)C(=O)N([C@H](C)CO)C[C@H](C)[C@H](CN(C)S(=O)(=O)c2ccc(C)cc2)O3)cc1OC ?
U2OS ROS induce: 140*

How did COc1ccc(Cl)cc1NC(=O)CSc1nc2ccccc2c(=O)[nH]1 do in these assays?
NOMO-1 viab: 2

Results for CC1=CC(C)(C)Nc2ccc(OC(=O)CN3C(=O)c4cccc([N+](=O)[O-])c4C3=O)cc21 ?
U2OS ROS induce: 32; NOMO-1 viab: 115*

Results for C#CCN1C(=O)C(O)(CC(=O)c2ccc(C)o2)c2ccccc21 (stereo not drawn) ?
U2OS ROS induce: -13; NOMO-1 viab: 120*

How did O=C(CC1(O)C(=O)N(Cc2cccc3ccccc23)c2ccccc21)c1ccccn1 (stereo not drawn) do in these assays?
U2OS ROS induce: 46; NOMO-1 viab: 111*

Results for COc1ccc(N2C(=O)Cc3ccc(OC)cc3C2=O)cc1 ?
U2OS ROS induce: -7; NOMO-1 viab: 120*

What do the screens show for `COc1ccc(CN(C)C[C@@H]2Oc3ccc(NC(=O)Nc4ccc(C(F)(F)F)cc4)cc3CC(=O)N([C@H](C)CO)C[C@H]2C)cc1`?
U2OS ROS induce: -8; NOMO-1 viab: 18

Results for Cc1csc2sc(-c3ccnc(SCC(=O)c4ccccc4)n3)c(C)c12 ?
U2OS ROS induce: 21; NOMO-1 viab: 1

How did O=C(CCc1ccccc1)c1c(O)cc(O)cc1O do in these assays?
U2OS ROS induce: 7; NOMO-1 viab: -8

What do the screens show for `C=CCNC(=O)[C@H]1[C@@H]2C(=O)O[C@@H](c3ccccc3)[C@@H](c3ccccc3)N2[C@@H](c2ccc(OCCO)cc2)[C@]12C(=O)N(C(=O)OCCOC)c1ccc(C#CCC(C(=O)OC)C(=O)OC)cc12`?
U2OS ROS induce: 157*

How did C[C@@H]1CN([C@H](C)CO)C(=O)c2cc(NC(=O)Nc3ccc(C(F)(F)F)cc3)ccc2O[C@@H]1CN(C)CC1CCCCC1 do in these assays?
U2OS ROS induce: 23; NOMO-1 viab: 126*

Results for CC(=O)Nc1ccc(C(=O)CSc2nncn2C)cc1 ?
U2OS ROS induce: 4; NOMO-1 viab: 17

How did C[C@H]1CN([C@@H](C)CO)C(=O)Cc2cc(NC(=O)CCCCCC(=O)Nc3ccccc3N)ccc2O[C@H]1CN(C)Cc1ccc(Cl)c(Cl)c1 do in these assays?
U2OS ROS induce: 60; NOMO-1 viab: 127*

What do the screens show for `COc1ccc(CN(C)C[C@H]2Oc3ccc(NC(=O)Cc4cn(C)c5ccccc45)cc3C(=O)N([C@H](C)CO)C[C@H]2C)cc1`?
U2OS ROS induce: 1; NOMO-1 viab: 0

How did COc1ccc(NC(=O)Nc2ccc3c(c2)CC(=O)N([C@H](C)CO)C[C@H](C)[C@H](CN(C)S(=O)(=O)c2ccc(Cl)cc2)O3)cc1 do in these assays?
U2OS ROS induce: -6; NOMO-1 viab: 122*

Results for O=C(CC(C(=O)O)N1CCCCC1)Nc1ccccc1 (stereo not drawn) ?
U2OS ROS induce: -5; NOMO-1 viab: 48

What do the screens show for `NC(=O)C(Cc1ccccc1)NS(=O)(=O)c1ccc2oc3ccccc3c2c1` (stereo not drawn)?
U2OS ROS induce: 165*; NOMO-1 viab: 17

How did COc1ccc(NC(=O)N(C)C[C@@H]2Oc3ccc(NS(=O)(=O)c4ccc(C)cc4)cc3C(=O)N([C@@H](C)CO)C[C@@H]2C)cc1 do in these assays?
U2OS ROS induce: 0; NOMO-1 viab: 7

Results for COC(=O)CNC(=O)c1cn(-c2ccccc2)nc1-c1ccccc1 ?
U2OS ROS induce: 3; NOMO-1 viab: 43

How did C[C@@H]1CCCCO[C@H](CN(C)Cc2ccncc2)[C@@H](C)CN([C@H](C)CO)C(=O)c2cc(NC(=O)c3ccccc3)ccc2O1 do in these assays?
U2OS ROS induce: 21; NOMO-1 viab: -2

What do the screens show for `Cc1cc2c(c(=O)n1CCCn1ccnc1)C(c1ccccc1)C(C#N)=C(N)O2` (stereo not drawn)?
U2OS ROS induce: 10; NOMO-1 viab: 29

How did C[C@H]1CN([C@@H](C)CO)C(=O)c2cccc(NC(=O)NC3CCCCC3)c2O[C@H]1CN(C)Cc1ccc(C(=O)O)cc1 do in these assays?
U2OS ROS induce: -6; NOMO-1 viab: 13

Results for COc1ccccc1-c1c(C(F)(F)F)oc2cc(OCC(=O)OC(C)C)ccc2c1=O ?
NOMO-1 viab: 96*

Results for O=C(/C=C/c1ccco1)Nc1cccc2cccnc12 ?
U2OS ROS induce: -8

What do the screens show for `CCOC(=O)C1C2C=CC3(O2)C1C(=O)N(Cc1ccccc1)C3C(=O)NCc1ccccc1` (stereo not drawn)?
U2OS ROS induce: 47

What do the screens show for `Cc1cc(N(CC(=O)Nc2ccc(Cl)cc2C)S(C)(=O)=O)ccc1Br`?
U2OS ROS induce: 1; NOMO-1 viab: 87*

Results for C[C@H](CO)N1C[C@H](C)[C@H](CN(C)Cc2ccc(C(=O)Nc3ccccc3N)cc2)Oc2ccc(NC(=O)CCN3CCOCC3)cc2CC1=O ?
U2OS ROS induce: 14; NOMO-1 viab: 138*

How did C[C@H](CO)N1C[C@H](C)[C@H](CN(C)C(=O)Nc2cccc3ccccc23)Oc2ccc(NC(=O)Nc3ccc(C(F)(F)F)cc3)cc2C1=O do in these assays?
U2OS ROS induce: -9; NOMO-1 viab: 114*

Results for C[C@@H]1CN([C@@H](C)CO)C(=O)c2cc(NC(=O)Nc3ccc(C(F)(F)F)cc3)ccc2O[C@@H]1CN(C)S(C)(=O)=O ?
U2OS ROS induce: -6; NOMO-1 viab: 2
